Reference: PubChem BioAssay AID504444 (National Center for Advancing Translational Sciences (NCATS), 2011)
The whole screen tested about 360,000 compounds, of which about 7,500 (2.1%) were called active. Not shown: some 20% with an inconclusive outcome. Calls follow the shape of the dose curve; as a rule, active = well fitted inhibition curve with a large enough effect; inconclusive = small, poorly fitted or top-dose-only effect, or effect the other way; inactive = flat fitted curve, though single readings scatter. The full list was thinned out, with actives kept by preference.

Assay: Nrf2 qHTS screen for inhibitors; also: nearly all actives have a fitted effect of over 60% in size
Conditions: A549 ARE-Fluc reporter, luciferase luminescence, 18-24 h; series mostly up to 46 µM; activity change, negative = inhibition: at the top concentration
How it was run: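 Reporter: ARE-Fluc in A549. Exposure: 18-24 h, 37 °C, 5% CO2, 5% FBS OPTI-MEM. Readouts: fluorescent cytotoxicity (CellTiter-Fluor), then luminescent Nrf2 signal after BugLite.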
% is scaled to controls: 0 for no effect and ±100 for the full control effect; potency is read from the fitted curve at half-maximal effect.

SMILES | activity change, negative = inhibition | Potency
Cc1ccc(S(=O)(=O)NC(N)=NCCC[C@@H](NC(=O)CNC(=O)c2ccccc2)C(=O)Nc2cc(C(F)(F)F)ccc2Cl)cc1 | 4.08% (inactive) | 
Cc1ccccc1C(=O)Nc1sc2c(c1C(=O)N1CCC(C)CC1)CCCC2 | 3.62% (inactive) | 
CCCN(CCC)CCCNC(=O)Cn1ncc2c3ccccc3n(Cc3ccccc3)c2c1=O | 13.4% (inactive) | 
COc1ccccc1C(=O)Nc1c(C(=O)N(C)Cc2ccccc2)sc2nc(C)c(Cl)c(C)c12 |  | 14.6 µM (active)
CC(=O)c1cccc(NC(=O)COc2ccc(S(=O)(=O)N3CCOCC3)cc2)c1 | -4.98% (inactive) | 
COc1ccc(S(=O)(=O)N(C)C[C@@H]2Oc3ccc(NC(=O)Nc4c(C)noc4C)cc3C(=O)N([C@H](C)CO)C[C@@H]2C)cc1 | -14.7% (inactive) | 
COc1ccc(NC(=O)CN(C)C(=O)c2cccc(S(=O)(=O)N3CCN(c4ccccc4)CC3)c2)cc1 |  | 16.4 µM (active)
COc1cccc(CNC(=O)CSc2c3c(nc4cc(Cl)ccc24)CCCC3)c1 | -28.8% (inactive) | 
O=S(=O)(O)c1cc2onnc2c2ccccc12 | 3.56% (inactive) | 
Cc1noc(C)c1-c1ccc2ncnc(NCc3ccc(F)c(F)c3)c2c1 | -20.5% (inactive) | 
CC(=O)c1c(C)[nH]c(C(=O)OCC(=O)NCCC(C)C)c1C |  | 11.6 µM (active)
Cc1ccc(NC(=O)CCCNC(=O)c2ccc(Cl)cc2)cc1S(=O)(=O)N1CCOCC1 | -7.44% (inactive) | 
CCOc1ccc(CNC(=O)C2CCN(c3nnc(-n4cccc4CNc4ccc(C)cc4)s3)CC2)cc1OC | -8.96% (inactive) | 
O/N=C(\C[n+]1ccccc1)c1ccc(Br)cc1 |  | 3.66 µM (active)
CCN1/C(=C/c2ccc3ccc(C)cc3[n+]2CC)Sc2ccccc21 |  | 13 µM (active)
COc1ccc(C)cc1Nc1nc2ccccc2c2nnc(C)n12 | 18.3% (inactive) | 
CCCN(CC(=O)Nc1ccccc1C)C(=O)c1cc(=O)[nH]c2ccccc12 | 11.2% (inactive) | 
Cc1cc2c(s1)c1cnn(Cc3c(F)cccc3Cl)c(=O)c1n2C | 16.9% (inactive) | 
CCOc1ccc(NC(=O)CSc2nnc3c(n2)[nH]c2ccc(S(=O)(=O)N4CCOCC4)cc23)cc1 | -7.26% (inactive) | 
O=C(CSc1nc2ccccc2[nH]1)Nc1nc(-c2ccccc2)c(-c2ccccc2)o1 | 18.4% (inactive) | 
CC1CCCCC1NC(=O)NC(=O)COC(=O)C1=NN(c2ccccc2)C(=O)CC1 (configuration not stated) | -3.54% (inactive) | 
CCN(CCCNC(=O)c1cc2c(=O)n(CC)c3ccccc3c2s1)Cc1ccccc1 | -3.82% (inactive) | 
COC(=O)[C@]1(Cc2ccccc2)N[C@H](CN(C)S(=O)(=O)c2ccc(OC(F)(F)F)cc2)[C@@H]2C(=O)N(C)C(=O)[C@@H]21 | -14.7% (inactive) | 
CCOC(=O)c1c(-c2ccccc2)oc2cc(Br)c(O)cc12 | 0.301% (inactive) | 
COCCNC(=O)c1ccc(N2CCC3(CC2)OCCO3)c([N+](=O)[O-])c1 | -5.47% (inactive) | 

SMILES | activity change, negative = inhibition | Potency
CC(C)Cc1ccc(S(=O)(=O)N2CCN(C(=O)c3ccco3)CC2)cc1 |  | 18.4 µM (active)
Cc1ccc(NC(=O)Cn2cnc3c(OCc4ccccc4)ncnc32)cc1C | -4.24% (inactive) | 
CN(CC(=O)NCC(c1ccccc1)N1CCCC1)S(=O)(=O)c1ccc(Cl)cc1 (configuration not stated) | 13.6% (inactive) | 
O=S(=O)(c1ccc2c(c1)OCCCO2)N1CCN(S(=O)(=O)c2c(F)cccc2F)CC1 | 18.5% (inactive) | 
COc1ccc(CNC(=O)COc2ccccc2C(=O)c2cnn(-c3ccccc3)c2)cc1OC | -7.75% (inactive) | 
CCOC(=O)c1cc(=O)c2ccc(OCc3ccccc3)cc2o1 | 0.81% (inactive) | 
Cc1cc(Br)ccc1NC(=O)Cn1cnc2sc(C)c(S(=O)(=O)N3CCN(C)CC3)c2c1=O | 4.06% [at 9.27 µM] (inactive) | 
Cc1ccc(S(=O)(=O)N2CCN(C(=O)c3cccs3)CC2)cc1 | 3.88% (inactive) | 
CC(=O)N1CCCc2cc(S(=O)(=O)N3CCCC(C(=O)N4CCN(c5cccc(Cl)c5)CC4)C3)ccc21 (configuration not stated) |  | 7.31 µM (active)
Cc1ccc(Cl)cc1NC(=O)CCC(=O)N1CC(C)Sc2ccccc21 (configuration not stated) | -11.4% (inactive) | 
CCOc1ccc(/C=C(/C#N)c2nnc(N3CCOCC3)n2-c2ccccc2)cc1OC | 3.02% (inactive) | 
O=C(CN1CCN(c2ccc(Cl)cc2)CC1)N1CCCC1 | -9.45% (inactive) | 
CN(NS(=O)(=O)c1cccs1)c1ncc(C(F)(F)F)cc1Cl | -11.9% (inactive) | 
Cc1cccc(NC(=O)c2cccc(C(F)(F)F)c2)c1 | 9.33% (inactive) | 
C=CCNc1scc(-c2ccccc2)[n+]1CC=C | 17.2% (inactive) | 
O=C(CC1SC(=Nc2ccccc2)N(Cc2ccccn2)C1=O)Nc1cccc(Cl)c1 (configuration not stated) |  | 25.9 µM (active)
COc1ccc(OC)c(NC(=O)CN2CCCN(Cc3cc(C)ccc3C)S2(=O)=O)c1 | 13% (inactive) | 
Cc1ccc(OCC(=O)NCCCNC(=O)c2cccnc2)cc1C |  | 5.17 µM (active)
O=C(Nc1ccc(C(=O)N2CCOCC2)cc1)Nc1cccc(C(F)(F)F)c1 | -28.3% (inactive) | 
Cn1c(=O)[nH]c(=O)c2c1nc(NCCc1ccccc1)n2Cc1ccc(F)cc1 | -17.7% (inactive) | 
CCCCn1c(SCC(=O)N2CCC(C(=O)OCC)CC2)nc2cc(S(N)(=O)=O)ccc21 | -3.7% (inactive) | 
CCOc1ccc(-c2n[nH]c3c2C(c2ccccc2OC)N(c2ccc(Br)cc2)C3=O)cc1 (configuration not stated) | -90.3% (inactive) | 
CCN(Cc1ccncc1)C(=O)CCc1ccccc1 |  | inactive
CN[C@H](C(=O)NC[C@H]1O[C@@H](n2cnc3c(N)ncnc32)[C@H](O)[C@@H]1O)[C@@H](C)OCc1ccccc1 | -9.95% (inactive) | 
Cc1cccc(NS(=O)(=O)c2ccc(C)c(C(=O)NCc3cccnc3)c2)c1 | -31.3% (inactive) | 

SMILES | activity change, negative = inhibition | Potency
Cc1sc(C2C(C#N)=C(N)N(c3cccc(Cl)c3)C3=C2C(=O)CCC3)cc1CN1CCOCC1 (configuration not stated) | 24.2% (inactive) | 
CCOc1cc(N2CCOCC2)c(OCC)cc1NC(=O)COC(=O)[C@H](Cc1c[nH]c2ccccc12)NC(C)=O | -12.5% (inactive) | 
COc1ccc(N2CCN(C(=O)CCc3nc(-c4ccc(C)cc4)no3)CC2)cc1 | -18.5% (inactive) | 
O=C(NCc1ccccc1CN1CCCC1)c1cccc(S(=O)(=O)Nc2ccc(F)cc2)c1 | 1.66% (inactive) | 
CCOC(=O)[C@H]1[C@H]2COc3ccc(Br)cc3[C@@H]2N2C(=O)CN(C)C(=O)[C@@]12C | -13.2% (inactive) | 
COc1ccccc1OCCNc1cc(N2CCOCC2)ccc1[N+](=O)[O-] | -5.26% (inactive) | 
Cc1cccc(Nc2nc(NCCO)nc(N3CCCC3)n2)c1 | -11.3% (inactive) | 
COc1ccc(N2CCN(C(=O)CCSCc3ccccc3F)CC2)cc1 | -0.889% (inactive) | 
CCS(=O)(=O)c1ccc2oc(SCC(=O)N3c4ccccc4CC3C)nc2c1 (configuration not stated) | -41.5% (inactive) | 
CC1Sc2ccc(S(=O)(=O)CCC(=O)NCc3ccccc3Cl)cc2NC1=O (configuration not stated) | -8.63% (inactive) | 
O=c1c2ccccc2n(Cc2cccc(Cl)c2)c(=O)n1Cc1ccccc1 | -5.53% [at 9.27 µM] (inactive) | 
COc1ccc(-c2noc(CCC(=O)N3CCN(c4cccc(C)c4)CC3)n2)cc1 | -21.2% (inactive) | 
CCOc1ccc(NC(=O)CN(C)C(=O)c2cccc(S(=O)(=O)N3CCCC3)c2)cc1OCC | 6.49% (inactive) | 
CCCc1cc(=O)[nH]c(SCC(=O)Nc2ccc(C(=O)Nc3ccccc3OC)cc2)n1 | -28.8% (inactive) | 
O=C(CCn1ccc2cc(S(=O)(=O)N3CCCC3)ccc21)NCc1cccc(Cl)c1 | -6.98% (inactive) | 
Cc1ccc(CNC(=O)C2CCCN(S(C)(=O)=O)C2)cc1 (configuration not stated) | 1.71% (inactive) | 
COc1cc(OC)cc(-c2nc3nc(C)c(CCC(=O)Nc4ccccc4)c(C)n3n2)c1 | -0.881% (inactive) | 
Cc1cc(C)c(-c2csc(NC(=O)CCCc3nc4ccccc4c(=O)[nH]3)n2)c(C)c1 |  | 9.2 µM (active)
O=S(=O)(c1ccc(SCc2ccc(Br)cc2)nc1)N1CCOCC1 | -4.56% (inactive) | 
COc1ccc(CNCCCNCc2ccc(OC)c(OC)c2)cc1OC | 12.5% (inactive) | 
O=C(/C=C/c1cccc(C(F)(F)F)c1)N1CCN(c2ccccn2)CC1 |  | 23.1 µM (active)
CCC1CCCCN1Cc1c(O)ccc2c(=O)c(Oc3ccccc3Cl)c(C(F)(F)F)oc12 (configuration not stated) | 1.23% (inactive) | 
CCN(CC)S(=O)(=O)c1ccc(NC(=O)c2cccnc2Cl)c(NC(=O)c2cccnc2Cl)c1 |  | 20.6 µM (active)
O=C1N(Cc2ccccc2)c2ccc(Cl)cc2C1(O)c1c[nH]c2ccccc12 (configuration not stated) | 1.03% (inactive) | 
Oc1ccc(Br)cc1C1C=C(c2ccc3c(c2)OCO3)NC(c2ccc(Cl)cc2)N1 (configuration not stated) | 7.41% (inactive) | 

SMILES | activity change, negative = inhibition | Potency
COc1ccc(C(=O)OCC(=O)c2cc(C)n(CC3CCCO3)c2C)cc1[N+](=O)[O-] (configuration not stated) | -11.4% (inactive) | 
CCOc1ccc(NC(=O)c2c(NC(=O)Cc3ccccc3)sc3c2CCC(C)C3)cc1 (configuration not stated) | -14.5% (inactive) | 
Cc1ccc(C(=O)NCCSc2c(C)[nH]c3ccccc23)cc1C | -4.57% [at 9.27 µM] (inactive) | 
COc1ccc(-c2nc(Cn3c(=O)cc(C)c4c(C)nn(-c5ccccc5)c43)c(C)o2)c(OC)c1 | 16.5% (inactive) | 
COc1ccc(C(=O)C[n+]2ccc(C)cc2)cc1 | 3.08% (inactive) | 
CCCN(C(=O)COC(=O)CNS(=O)(=O)c1ccc(NC(C)=O)cc1)C1CCS(=O)(=O)C1 (configuration not stated) | 12.7% (inactive) | 
O=C(NCc1cccnc1)c1ccc(CS(=O)(=O)c2ccc(Br)cc2)o1 |  | 14.6 µM (active)
COc1ccc(CCNc2cc(N3CCN(C(=O)c4ccccc4OC)CC3)ccc2[N+](=O)[O-])cc1OC |  | 5.8 µM (active)
COc1cccc(CNc2nc(C(F)(F)F)nc3ccccc23)c1 |  | 23.1 µM (active)
CCC(CO)Oc1cc(NCc2ccccc2)c2ncn(C3CCCC3)c2c1 (configuration not stated) | -19% (inactive) | 
CC[N+]1(CC)CC2=Cc3ccccc3CC2C1 (configuration not stated) |  | 23.1 µM (active)
O=C1CC(c2nnc(Cc3ccc(Cl)cc3)o2)CN1c1ccccc1 (configuration not stated) | -22.2% (inactive) | 
CC1CCCCC1NC(=O)/C(C#N)=C/C=C/c1ccccc1[N+](=O)[O-] (configuration not stated) |  | 16.4 µM (active)
CCOc1cc(/C=C(/C#N)c2ccc(Cl)cc2)cc(Cl)c1OCC(=O)O |  | 8.2 µM (active)
COc1ccccc1C(=O)Nc1ccc(OCc2nnc3c4ccccc4c(C)nn23)cc1 |  | 9.2 µM (active)
CCN1C[C@@H]2[C@@H]3C(=O)N(C)C(=O)[C@@H]3[C@](C)(C1=O)N2C(=O)c1ccccc1 | -7.53% (inactive) | 
O=C1C(F)N([S+](=O)([O-])c2ccc3c(c2)OCCO3)CCN1[S+](=O)([O-])c1c(F)cccc1F (configuration not stated) | 1.59% (inactive) | 
COc1ccc(-c2cn3nc(N4CCC(C(=O)Nc5cccc(C)c5C)CC4)sc3n2)cc1 | 8.32% (inactive) | 
O=C1NC[C@@H](c2ccccc2)OC(=O)[C@H](Cc2ccc(F)cc2)CC/C=C/C[C@H]1CC(=O)N(CCO)Cc1ccccc1 | -7.42% (inactive) | 
O=C(NCCNc1ccccc1[N+](=O)[O-])c1ccccc1F | 23.8% (inactive) | 
Cc1cc(C(=O)OCC(=O)Nc2nccs2)c2ccccc2n1 | 19.8% (inactive) | 
O=C(O)C1CCCN(S(=O)(=O)c2cccc3cccnc23)C1 (configuration not stated) | -8.34% (inactive) | 
